Drawing on PubChem BioAssay (NCATS), this text covers outcome, Potency and max response for one molecule.

SMILES strings stand for the structures. Several values for one entry are separate records, joined by “and”; a condition that tells them apart may be missing. Equal values may be shown once. Unmarked numbers belong to inactive results. Results filed as inconclusive are left out. Activity calls are given as the source filed them. Unless noted, the call rests on the fitted dose curve; in most records, active means well fitted curve in the direction sought with a large enough effect; inconclusive means small, poorly fitted or top-dose-only effect, or another doubt; inactive means no such curve, though single readings can be large; an effect the other way counts as inactive or inconclusive.

The target of assay [1] is T1, Hexokinase-4 (Homo sapiens) + Glucokinase regulatory protein (Homo sapiens) (UniProt P35557+Q14397). The assay is described as follows: qHTS assay for inhibitors of recombinant human GCK-GKRP interaction: ADP-Glo assay (AID 743206).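 Further: plate controls were DMSO plus enzyme for no effect and no enzyme for full effect.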 In a few lines:
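Pin-transferred compounds meet a 15 nM GST-GCK/15 nM FLAG-GKRP/2 uM S6P mix (dispense concentrations). ATP is then added to 0.4 mM final with 5 mM glucose, and the reaction runs 60 min at room temperature. ADP is quantified luminescently.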
(In qHTS, concentration-response curves come from the screen itself.)

In assay [2] the target is T1, Hexokinase-4 (Homo sapiens) + Glucokinase regulatory protein (Homo sapiens). Nature of the assay: qHTS assay for inhibitors of recombinant human GCK-GKRP interaction: HTRF assay (AID 743207).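 Further: 0% = DMSO with GCK present and -100% = DMSO wells lacking GCK.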 In a few lines:
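Steps: dispense GCK–GKRP complex (5 nM each, GST- and FLAG-tagged) with 2 uM S6P; pin in compounds; add XL665/Eu-cryptate-labelled antibodies; incubate 60 min at room temperature; read time-resolved FRET at 665 and 615 nm.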

The target of assay [3] is Atrial natriuretic peptide receptor 1 (Homo sapiens) (UniProt P16066). Nature of the assay: Natriuretic polypeptide receptor (hNpr1) antagonism - Pilot screen (AID 1347049; calls by dose curve;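 further: HEK293 cells with hNpr1 and GloSensor cGMP luciferase stimulated by 0.1 nM hNppA; agonist-evoked cGMP luminescence read 20 min after hNppA addition; series mostly up to about 58 µM; on the % scale 0 is the no-effect control and ±100 the full control effect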). The method, boiled down: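 Cells expressing receptor plus cGMP biosensor are seeded and incubated overnight at 37C, then loaded with GloSensor reagent (2% final) at room temperature for 2 h. Library compounds go on for 30 min. A pre-read precedes agonist (hNppA, 0.1 nM final) and a 20-min readout.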

For assay [4], the target named is Atrial natriuretic peptide receptor 2 (Homo sapiens) (UniProt P20594). The assay is described as follows: Natriuretic polypeptide receptor (hNpr2) antagonism - Pilot subtype selectivity assay (AID 1347050; calls by dose curve; further: on the % scale 0 is the no-effect control and ±100 the full control effect). The method, boiled down:
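Read-out: GloSensor luminescence (CCD imager), baseline vs post-stimulation. HEK293 cells expressing hNpr2; compounds pre-incubated 30-50 min at ambient temperature; hNppC 1 nM final, 20 min.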

The target of assay [5] is Parathyroid hormone/parathyroid hormone-related peptide receptor (Homo sapiens) (UniProt Q03431). The assay is described as follows: qHTS for PTHR1 Agonists: Optimization Screen against the NCGC LOPAC library (AID 1347079).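 Further: GloSensor cAMP luminescence in HEK-293 GP2 cells expressing human PTHR1 with IBMX; 0% is about no effect.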 In a few lines: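 Signal increase flags agonism. GP2 cells, derived from HEK-293, express human PTHR1 and a GloSensor cAMP construct.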
In assay [6] the target is N-terminal Xaa-Pro-Lys N-methyltransferase 1 (Homo sapiens) (UniProt Q9BV86). Nature of the assay: qHTS Assay for Inhibitors of N-terminal methyltransferase 1 (NTMT1): LOPAC validation of the NTMT1 SAHH-coupled ThioGlo3 Assay (AID 1347143).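 Further: SAH from peptide methylation measured as thiol fluorescence via SAHH coupling and ThioGlo3; potency means the concentration at half of the fitted maximal effect; nearly all actives have a fitted effect of over 70% in size.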 In a few lines: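 In this qHTS pilot against the LOPAC set, 125nM NTMT1 met compounds tested at multiple concentrations, and fluorescence was normalized to background.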

Assay [7] has as its system Zika virus NS2B-NS3 protease. The assay is described as follows: Primary screen GU AMC qHTS for Zika virus inhibitors (AID 1347154). Further: nearly all actives have a fitted effect of over 70% in size. In a few lines:
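Unlinked Zika NS2B hydrophilic domain/NS3 protease domain noncovalent complex (25 nM final) in 10 mM Tris-HCl pH 8.0, 0.01% Tween 20, with AMC peptide substrate. Fluorescence (ex 340, em 450 nm) change over 15 min, room temperature; percent inhibition fitted to 4-parameter Hill equation.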

The target of assay [8] is Lysine-specific demethylase 5B (Homo sapiens) (UniProt Q9UGL1). The assay is described as follows: Optimization screen for KDM5B Histone Demethylases FDH coupled qHTS against the LOPAC library (AID 1347166). Further: 0% is about no effect. The method, boiled down: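 KDM5BDeltaAP (200nM final) in 50mM HEPES pH 7.5, 0.01% Tween-20 was preincubated with compound for 10 min at room temperature. A substrate mix of 12.5uM H3K4Me3, 25uM a-ketoglutarate, ascorbate, Fe2+, NAD+ and formaldehyde dehydrogenase was then added. NADH fluorescence (340/450 nm) was read initially and after 30 min.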

A short description of assay [9]: qHTS to identify inhibitors of the type 1 interferon - major histocompatibility complex class I in skeletal muscle: primary screen against the NCATS LOPAC collection (AID 1347405).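 Further: human myoblasts with HiBiT tag on endogenous HLA-B stimulated by IFN-beta; lytic HiBiT luminescence reporting HLA-B protein level; potency means the concentration at half of the fitted maximal effect.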 In a few lines: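 IFN-beta-stimulated (4 ng/ml) HLA-B HiBiT knock-in myoblasts, compound-treated 24 hrs up to 46 uM final; signal via LgBiT complementation and furimazine luminescence.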

Assay [10] in a line: qHTS for inhibitors of adenylyl cyclases using a fission yeast platform: a pilot screen against the NCATS LOPAC library (AID 1347410).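 Further: plate controls were DMSO vehicle for no effect and DPI positive control for full effect.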 In a few lines:
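Growth medium went into the plates first, then compounds were pinned (final up to 57 µM), then CHP2027 yeast were added. Plates were incubated overnight (18 h) at 30C in the dark, and GFP was measured by laser scanning cytometry.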

Assay [11] deals with Single-stranded DNA cytosine deaminase (Homo sapiens) (UniProt Q9GZX7). The assay is described as follows: Validation qHTS assay for inhibitors of Activation Induced Cytidine Deaminase (AID): AID signal (AID 1347429). Further: on the % scale 0 is the no-effect control and ±100 the full control effect. The method, boiled down:
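Compounds (up to 114 uM final) are tested against AID plus UDG using DJC20/DJC23 FRET substrate. Reactions incubate 4 hr at room temperature, receive NaOH for 30 min, and are read at Ex 540/Em 590 nm.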

Assay [12] is described as follows: Primary qHTS for inhibitors of La Crosse Virus (LACV) - induced cell death in SH-SY5Y cells (AID 1508616).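 Further: top concentration of the series differs between compounds; 0% = infected DMSO wells and 100% = uninfected DMSO wells; higher means more rescue of cells from virus-induced death.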 The method, boiled down: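 Screening measures cell viability in LACV-infected SH-SY5Y cultures. Compound was added before virus (0.01 MOI), and ATP was detected by luminescence 6 days later.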
The nature of assay [13]: Counterscreen qHTS for small molecule stabilizers of the endoplasmic reticulum resident proteome: GLuc-NoTag assay (AID 1508627). Further: potency means the concentration at half of the fitted maximal effect. In a few lines:
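Secreted GLuc lacking the SERCaMP modification is measured in SH-SY5Y cells exposed to compound for 19 h and then to thapsigargin (100 nM, 4 h) to deplete ER calcium; hits retested at 11 concentrations, up to 76.6 uM.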

Assay [14] in a line: Confirmatory qHTS for small molecule stabilizers of the endoplasmic reticulum resident proteome: Secreted ER Calcium Modulated Protein (SERCaMP) assay (AID 1508628). Further: potency means the concentration at half of the fitted maximal effect; nearly all actives have a fitted effect of over 40% in size. In a few lines:
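GLuc-SERCaMP-expressing SH-SY5Y cells, pretreated 16 h with compound, are challenged with thapsigargin to empty ER calcium stores; after 4 h, coelenterazine is added directly to the medium and luminescence is imaged.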

Assay [15] is described as follows: Cell Viability qHTS for small molecule stabilizers of the endoplasmic reticulum resident proteome (AID 1508629).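 Further: human SH-SY5Y neuroblastoma cells carrying the GLuc-SERCaMP reporter; compound exposure about 46 h in total before the viability read; on the % scale 0 is the no-effect control and ±100 the full control effect.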 Particulars: cell viability counter-screen, 100 nM thapsigargin for final 4 h.
The target of another assay is Papain (Carica papaya) (UniProt P00784). The assay is described as follows: Primary qHTS assay for inhibitors of the protease papain (AID 1645873).
For assay [16], the target named is Metallo-beta-lactamase type 2 (Klebsiella pneumoniae) (UniProt C7C422). The assay is described as follows: qHTS to identify inhibitors of the New Delhi Metallo-beta-lactamase (NDM): assay validation screen against the NCATS LOPAC Collection (AID 1794843). In a few lines:
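Enzyme 2 nM final, 50 mM HEPES pH 7.0, 1 uM ZnSO4, 0.01% Tween20; cpds in DMSO, preincub w/ enzyme; + nitrocefin (50 uM stock); A485 at plateau; no-enzyme column as blank.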

Assay [17] addresses Glutathione peroxidase 1 (Homo sapiens) (UniProt P07203). The assay is described as follows: Primary qHTS Assay for Inhibitors of Recombinant Selenoprotein Glutathione Peroxidase 1 (GPX1) (AID 1845191). Further: nearly all actives have a fitted effect of over 65% in size. The method, boiled down:
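GPX1 10 nM, GR 100 nM, GSH 1 mM, NADPH 0.5 mM, CHP 0.5 mM (final). 30-min cpd preincubation, RT. Ex340/Em450 read t=0, t=15 min.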

The target in assay [18] is Phospholipid hydroperoxide glutathione peroxidase GPX4 (Homo sapiens) (UniProt P36969). Nature of the assay: Primary qHTS Assay for Inhibitors of Recombinant Selenoprotein Glutathione Peroxidase 4 (GPX4) (AID 1845192). Further: nearly all actives have a fitted effect of over 65% in size. To be noted: outcome: dose series up to 50 µM unless noted. The method, boiled down:
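qHTS, GR-coupled: GPX4 200 nM + cpd 30 min RT → GSH 1 mM, NADPH 0.5 mM, GR 100 nM → CHP 0.5 mM start; fluor 340/450 at t0 and t15 min; no-enzyme wells as control.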

Assay [19] in a line: qHTS assay to identify inhibitors of the type 1 interferon - major histocompatibility complex class I in skeletal muscle: Counter screen cell viability and HiBit confirmation (AID 1347412). Further: potency means the concentration at half of the fitted maximal effect; nearly all actives have a fitted effect of over 60% in size. To be noted: iHSKM muscle cells + IFN-b, HiBiT or CellTiter-Glo, 24 h; HiBiT. In a few lines: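 Myoblasts (C25cl48, HLA-B HiBiT) seeded in medium without dexamethasone, IFN-b 4 ng/ml added except unstimulated columns; 1 hr later compounds pinned (12-pt 1:3, top 46 uM final). Incubated 24 hrs, lysed 10 min, luminescence measured.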

T1 sequence (P35557 whole entry, looked up): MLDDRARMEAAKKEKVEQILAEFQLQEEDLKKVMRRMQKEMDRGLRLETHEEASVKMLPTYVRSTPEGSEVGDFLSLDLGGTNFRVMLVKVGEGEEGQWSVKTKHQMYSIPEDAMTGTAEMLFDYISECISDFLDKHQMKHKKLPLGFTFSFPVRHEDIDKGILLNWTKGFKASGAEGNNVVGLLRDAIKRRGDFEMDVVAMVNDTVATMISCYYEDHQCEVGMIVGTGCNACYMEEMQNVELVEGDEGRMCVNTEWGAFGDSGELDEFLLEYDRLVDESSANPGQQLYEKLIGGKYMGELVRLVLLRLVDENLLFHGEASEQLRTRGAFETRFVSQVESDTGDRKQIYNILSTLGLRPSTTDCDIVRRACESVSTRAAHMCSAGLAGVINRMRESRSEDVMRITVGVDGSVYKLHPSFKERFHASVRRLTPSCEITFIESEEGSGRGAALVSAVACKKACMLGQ
T1 sequence (Q14397 whole entry, looked up): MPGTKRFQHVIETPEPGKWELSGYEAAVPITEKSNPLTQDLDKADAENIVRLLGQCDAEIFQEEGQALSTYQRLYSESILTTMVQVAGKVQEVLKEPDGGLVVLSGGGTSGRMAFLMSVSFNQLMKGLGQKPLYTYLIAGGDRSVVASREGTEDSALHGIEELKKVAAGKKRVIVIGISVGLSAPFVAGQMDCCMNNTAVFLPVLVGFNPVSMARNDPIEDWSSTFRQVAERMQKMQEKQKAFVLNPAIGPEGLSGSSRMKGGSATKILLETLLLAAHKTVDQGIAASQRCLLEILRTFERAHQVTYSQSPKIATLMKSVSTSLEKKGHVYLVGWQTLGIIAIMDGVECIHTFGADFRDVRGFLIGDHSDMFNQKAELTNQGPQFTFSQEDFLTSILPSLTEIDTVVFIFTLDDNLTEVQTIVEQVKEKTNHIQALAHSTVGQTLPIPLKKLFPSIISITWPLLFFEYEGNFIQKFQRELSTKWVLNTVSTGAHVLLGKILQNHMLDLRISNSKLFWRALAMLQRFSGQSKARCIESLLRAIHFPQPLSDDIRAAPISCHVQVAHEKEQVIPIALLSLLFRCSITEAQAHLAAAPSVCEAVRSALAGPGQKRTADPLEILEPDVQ
Sequence of N-terminal Xaa-Pro-Lys N-methyltransferase 1 (Homo sapiens) (Q9BV86 whole entry, looked up): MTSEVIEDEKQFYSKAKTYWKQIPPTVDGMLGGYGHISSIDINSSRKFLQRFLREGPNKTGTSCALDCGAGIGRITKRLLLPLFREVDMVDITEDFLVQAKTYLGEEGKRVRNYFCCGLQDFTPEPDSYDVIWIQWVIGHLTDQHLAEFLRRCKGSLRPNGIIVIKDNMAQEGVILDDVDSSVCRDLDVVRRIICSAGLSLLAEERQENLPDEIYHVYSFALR
Sequence of Papain (Carica papaya) (P00784 whole entry, looked up): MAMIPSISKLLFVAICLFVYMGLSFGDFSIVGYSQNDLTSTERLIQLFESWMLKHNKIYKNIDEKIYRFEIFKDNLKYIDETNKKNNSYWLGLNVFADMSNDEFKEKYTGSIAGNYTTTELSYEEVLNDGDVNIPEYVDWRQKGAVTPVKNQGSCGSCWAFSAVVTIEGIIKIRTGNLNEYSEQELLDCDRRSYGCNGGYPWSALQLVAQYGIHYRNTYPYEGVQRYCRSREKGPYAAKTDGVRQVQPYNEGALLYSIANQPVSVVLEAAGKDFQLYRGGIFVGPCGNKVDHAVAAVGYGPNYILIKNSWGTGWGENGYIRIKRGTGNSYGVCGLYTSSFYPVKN
Sequence of Glutathione peroxidase 1 (Homo sapiens) (P07203 whole entry, looked up): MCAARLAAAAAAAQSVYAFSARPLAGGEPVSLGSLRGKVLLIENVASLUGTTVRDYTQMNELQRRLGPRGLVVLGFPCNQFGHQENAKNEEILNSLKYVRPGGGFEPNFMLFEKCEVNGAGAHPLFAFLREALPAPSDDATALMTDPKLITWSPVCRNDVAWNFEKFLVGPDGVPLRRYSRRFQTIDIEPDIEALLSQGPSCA
Sequence of Parathyroid hormone/parathyroid hormone-related peptide receptor (Homo sapiens) (Q03431 whole entry, looked up): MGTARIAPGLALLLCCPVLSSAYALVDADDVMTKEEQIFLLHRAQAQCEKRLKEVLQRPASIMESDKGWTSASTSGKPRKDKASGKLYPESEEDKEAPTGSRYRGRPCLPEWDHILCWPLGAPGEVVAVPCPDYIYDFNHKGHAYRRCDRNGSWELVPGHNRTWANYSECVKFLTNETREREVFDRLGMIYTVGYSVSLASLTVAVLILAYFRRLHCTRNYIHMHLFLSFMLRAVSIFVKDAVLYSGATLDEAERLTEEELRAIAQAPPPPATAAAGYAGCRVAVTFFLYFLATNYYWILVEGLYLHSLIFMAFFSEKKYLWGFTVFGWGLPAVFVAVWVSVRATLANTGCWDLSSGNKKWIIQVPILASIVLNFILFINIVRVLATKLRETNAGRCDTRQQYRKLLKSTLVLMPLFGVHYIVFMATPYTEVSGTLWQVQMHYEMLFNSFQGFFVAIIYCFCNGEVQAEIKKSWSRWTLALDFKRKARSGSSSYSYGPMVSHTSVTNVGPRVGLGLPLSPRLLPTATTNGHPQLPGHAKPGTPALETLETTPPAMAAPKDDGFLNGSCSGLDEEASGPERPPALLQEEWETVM
Sequence of Atrial natriuretic peptide receptor 2 (Homo sapiens) (P20594 whole entry, looked up): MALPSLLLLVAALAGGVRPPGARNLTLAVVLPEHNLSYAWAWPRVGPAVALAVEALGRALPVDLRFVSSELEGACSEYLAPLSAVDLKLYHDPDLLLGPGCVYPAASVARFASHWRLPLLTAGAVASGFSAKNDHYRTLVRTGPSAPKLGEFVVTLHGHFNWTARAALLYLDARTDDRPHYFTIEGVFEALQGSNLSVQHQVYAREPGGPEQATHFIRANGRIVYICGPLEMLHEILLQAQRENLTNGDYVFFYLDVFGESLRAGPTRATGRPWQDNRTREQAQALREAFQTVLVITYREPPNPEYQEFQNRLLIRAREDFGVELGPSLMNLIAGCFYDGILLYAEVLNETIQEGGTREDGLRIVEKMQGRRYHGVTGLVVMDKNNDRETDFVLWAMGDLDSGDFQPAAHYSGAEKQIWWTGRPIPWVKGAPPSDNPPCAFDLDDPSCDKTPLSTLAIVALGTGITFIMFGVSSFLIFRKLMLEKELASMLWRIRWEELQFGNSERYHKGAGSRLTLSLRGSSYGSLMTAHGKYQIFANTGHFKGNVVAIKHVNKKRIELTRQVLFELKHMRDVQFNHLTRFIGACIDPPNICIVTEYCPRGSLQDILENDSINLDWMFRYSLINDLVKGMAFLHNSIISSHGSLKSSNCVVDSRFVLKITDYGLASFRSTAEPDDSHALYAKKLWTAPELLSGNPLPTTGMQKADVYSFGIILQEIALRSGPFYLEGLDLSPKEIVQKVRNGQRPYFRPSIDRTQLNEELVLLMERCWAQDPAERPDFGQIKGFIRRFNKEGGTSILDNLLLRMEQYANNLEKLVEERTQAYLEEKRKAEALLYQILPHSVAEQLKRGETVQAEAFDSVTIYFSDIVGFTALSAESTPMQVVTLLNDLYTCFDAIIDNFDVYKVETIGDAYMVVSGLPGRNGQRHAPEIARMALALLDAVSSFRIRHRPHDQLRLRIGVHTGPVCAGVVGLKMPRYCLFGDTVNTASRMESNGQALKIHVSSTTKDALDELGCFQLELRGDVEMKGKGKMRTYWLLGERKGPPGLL
Sequence of Phospholipid hydroperoxide glutathione peroxidase GPX4 (Homo sapiens) (P36969 whole entry, looked up): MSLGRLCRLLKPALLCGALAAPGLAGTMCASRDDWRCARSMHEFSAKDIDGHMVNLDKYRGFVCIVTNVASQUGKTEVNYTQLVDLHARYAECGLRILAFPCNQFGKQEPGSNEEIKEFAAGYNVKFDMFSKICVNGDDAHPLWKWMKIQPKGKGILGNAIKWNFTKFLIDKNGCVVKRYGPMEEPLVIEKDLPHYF
Sequence of Atrial natriuretic peptide receptor 1 (Homo sapiens) (P16066 whole entry, looked up): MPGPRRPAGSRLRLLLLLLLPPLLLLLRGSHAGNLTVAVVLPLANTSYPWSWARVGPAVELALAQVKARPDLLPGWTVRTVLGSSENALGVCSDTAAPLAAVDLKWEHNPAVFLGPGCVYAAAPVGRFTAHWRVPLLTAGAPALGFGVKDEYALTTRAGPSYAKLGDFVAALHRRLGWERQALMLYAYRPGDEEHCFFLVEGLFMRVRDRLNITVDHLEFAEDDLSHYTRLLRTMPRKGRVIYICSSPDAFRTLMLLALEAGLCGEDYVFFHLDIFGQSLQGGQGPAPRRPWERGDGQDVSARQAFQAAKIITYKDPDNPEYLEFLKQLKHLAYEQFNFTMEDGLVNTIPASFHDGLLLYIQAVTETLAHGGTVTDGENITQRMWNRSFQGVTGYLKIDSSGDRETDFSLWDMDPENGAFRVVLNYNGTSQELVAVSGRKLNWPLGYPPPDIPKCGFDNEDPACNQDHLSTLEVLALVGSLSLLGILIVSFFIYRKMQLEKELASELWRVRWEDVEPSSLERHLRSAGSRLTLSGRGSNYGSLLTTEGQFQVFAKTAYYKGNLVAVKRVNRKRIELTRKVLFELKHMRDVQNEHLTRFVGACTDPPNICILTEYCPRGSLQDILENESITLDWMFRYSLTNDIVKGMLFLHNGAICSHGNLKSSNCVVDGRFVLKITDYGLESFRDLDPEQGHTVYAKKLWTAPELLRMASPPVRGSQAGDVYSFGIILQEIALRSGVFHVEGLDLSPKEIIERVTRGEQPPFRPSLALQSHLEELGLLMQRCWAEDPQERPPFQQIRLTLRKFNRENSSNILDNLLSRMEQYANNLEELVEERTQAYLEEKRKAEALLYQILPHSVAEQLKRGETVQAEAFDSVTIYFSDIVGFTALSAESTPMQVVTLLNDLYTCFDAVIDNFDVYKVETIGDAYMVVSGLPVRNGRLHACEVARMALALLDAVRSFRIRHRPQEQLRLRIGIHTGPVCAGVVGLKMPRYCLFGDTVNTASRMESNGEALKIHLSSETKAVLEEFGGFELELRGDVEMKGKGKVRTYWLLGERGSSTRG
Sequence of Single-stranded DNA cytosine deaminase (Homo sapiens) (Q9GZX7 whole entry, looked up): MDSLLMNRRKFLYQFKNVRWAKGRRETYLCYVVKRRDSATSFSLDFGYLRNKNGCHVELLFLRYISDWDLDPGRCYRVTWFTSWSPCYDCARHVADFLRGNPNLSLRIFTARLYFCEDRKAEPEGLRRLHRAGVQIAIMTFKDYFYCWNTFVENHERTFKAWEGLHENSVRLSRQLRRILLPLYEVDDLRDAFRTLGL

With `O=Nc1c(-c2c(O)[nH]c3ccccc23)[nH]c2ccccc12`, the result in [1], in assay [2], in assay [5], in [8], in assay [10] and in [12] was inactive. Moreover, the Potency result (in [3]; in [4]; in assay [7]; in assay [11]; with Papain (Carica papaya); in assay [16]) was “inactive” throughout. Besides, the Potency entry in assay [17] and in assay [18] was “inactive” throughout. Further, the Potency in assay [6] was 20 µM (active); in [9] it was 11.2 µM (active); in assay [13], 15.8 µM (active); in assay [14], 28.2 µM (active) and 4.47 µM (active); in [19], 14 µM (active). For the same molecule, the max response in [15] was -10.5%.
